# Assay results as given in PubChem BioAssay AID1135 (Sanford-Burnham Center for Chemical Genomics, 2008).
# About 65 (0.03%) of roughly 200,000 compounds were called active. This is one part of a sample in which actives are shown more often than they occur.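 The calls were made as follows: active = over 50% inhibition of tissue-nonspecific alkaline phosphatase at 20 µM in the single-dose screen; inactive = the rest.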
# Biological target: Alkaline phosphatase, tissue-nonspecific isozyme (Homo sapiens) (UniProt P05186)
# Sequence (P05186 whole entry, looked up): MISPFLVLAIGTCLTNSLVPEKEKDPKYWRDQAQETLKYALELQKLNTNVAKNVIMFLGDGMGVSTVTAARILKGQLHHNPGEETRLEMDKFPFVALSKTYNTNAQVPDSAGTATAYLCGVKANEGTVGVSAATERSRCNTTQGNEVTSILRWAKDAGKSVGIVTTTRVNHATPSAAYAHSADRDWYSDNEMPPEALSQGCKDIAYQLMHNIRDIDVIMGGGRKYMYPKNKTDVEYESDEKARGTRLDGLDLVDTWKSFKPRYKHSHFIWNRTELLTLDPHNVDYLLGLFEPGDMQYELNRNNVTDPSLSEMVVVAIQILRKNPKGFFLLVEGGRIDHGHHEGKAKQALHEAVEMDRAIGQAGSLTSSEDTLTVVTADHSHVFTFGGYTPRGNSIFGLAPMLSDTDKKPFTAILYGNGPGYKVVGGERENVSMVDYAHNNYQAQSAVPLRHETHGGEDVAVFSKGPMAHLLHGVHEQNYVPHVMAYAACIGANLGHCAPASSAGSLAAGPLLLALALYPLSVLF
# Experiment: blockers of alkaline phosphatase TNAP activity – biochemical, luminescent, high phosphate acceptor level, uHTS, primary screen (AID 1135);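 also: plate controls were DMSO wells for no effect and EDTA-quenched wells as full inhibition for full effect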
# Details: purified TNAP, CDP-star luminescence, 1 M DEA; at 20 µM; stronger effect = higher value
row,SMILES,inhibition
1,COc1ccc(C2CC(c3ccccc3)=NN2C(=O)c2ccc(Cl)c([N+](=O)[O-])c2)cc1 (centres undefined),0.4% (inactive)
2,O=C1OC(OC(=O)c2ccccc2Br)C(N2CCOCC2)=C1Cl (centres undefined),4.1% (inactive)
3,Cc1ccc(NC(=O)CSCC(=O)NC2CCCCC2)cc1,-0.6% (inactive)
4,O=C(/C=C/c1ccccc1Cl)Nc1ccc(S(=O)(=O)Nc2ncccn2)cc1,-0.8% (inactive)
5,Cc1ccc(S(=O)(=O)NC2(C(F)(F)F)NC(=O)N(CCc3ccccc3)C2=O)cc1 (centres undefined),-6.1% (inactive)
6,CCOC(=O)N/N=C/c1cn(Cc2ccccc2Cl)c2ccccc12,0.2% (inactive)
7,COc1cccc(CN(C)CC(=O)NCc2ccccc2Cl)c1OC,1.3% (inactive)
8,CC(=O)c1ccc(N2CCN(CC(=O)Nc3ccccc3N3CCOCC3)CC2)cc1,-5.4% (inactive)
9,O=C(COc1ccc(Cl)cc1)NCc1nnc(SCC(=O)NCC2CCCO2)o1 (centres undefined),-2.4% (inactive)
10,CC(C)(C)C(=O)N1CCC[C@@]1(CO)C(=O)O,1.3% (inactive)
11,Cc1ccc([N+](=O)[O-])c(OCCCNCC(C)O)c1 (centres undefined),-0.7% (inactive)
12,O=C(N/N=C/c1ccc([N+](=O)[O-])cc1)C(=O)N1CCCC1,1.8% (inactive)
13,COc1ccc(CCc2nnc(CCC(=O)NCc3cnn(-c4ccccc4C)c3)o2)cc1,1.5% (inactive)
14,Cc1nc(CC(=O)NNS(=O)(=O)c2ccc(F)c(Cl)c2)cs1,-6.6% (inactive)
15,O=C(CCCCCNC(=O)c1ccccc1)N/N=C/c1ccccc1,-6.8% (inactive)
16,C#CCCCc1nc2ccccc2c(=O)n1N,-3.7% (inactive)
17,O=C(NNc1cc(Cl)ccc1Cl)c1cccnc1Cl,-3.3% (inactive)
18,CCc1nnc(NC(=O)CCCSc2nc3ccccc3[nH]2)s1,-4.4% (inactive)
19,CN(C)c1ccc(/C=N/NC(=O)C(O)c2ccc(Br)cc2)cc1 (centres undefined),-1.9% (inactive)
20,O=[N+]([O-])c1ccc(N/N=C2/CCCCC2c2ccccn2)c([N+](=O)[O-])c1 (centres undefined),4% (inactive)
21,O=C(COc1ccccc1)Nc1ccc(N2CCN(C(=O)c3cccs3)CC2)cc1,-2.1% (inactive)
22,Cc1ccccc1C1=NC(C(F)(F)F)(C(F)(F)F)c2c(n(-c3ccc(F)cc3)c(=O)[nH]c2=O)N1,-3.5% (inactive)
23,O=C(CN1CCN(c2ccc(Cl)cc2)CC1)NCc1cccs1,-1.4% (inactive)
24,CCCCC(CC(C)O)c1n[nH]c(=S)n1-c1ccccc1 (centres undefined),7.9% (inactive)

row,SMILES,inhibition
1,S=C(Nc1ccc(Br)cc1Cl)NC1CCN(Cc2ccccc2)CC1,-5.2% (inactive)
2,Cc1cc(-c2n[nH]c(=S)n2-c2ccc(C)c(C)c2)no1,-3% (inactive)
3,Cc1ccc(NC(=O)c2sccc2C)cc1[N+](=O)[O-],0.9% (inactive)
4,COC(=O)c1nn(-c2cccc(Cl)c2)ccc1=O,-8.9% (inactive)
5,CCn1c(SCC(=O)Nc2nc(C)cs2)nnc1C(C)NC(=O)c1ccccc1 (centres undefined),-5.3% (inactive)
6,C/C(=N\N=C(N)N)c1ccc(Cl)cc1,-5.8% (inactive)
7,S=C(NCCc1ccccc1)NCC1CCCO1 (centres undefined),-0.7% (inactive)
8,Cc1ccc(S(=O)(=O)N(C)C)cc1NC(=O)COC(=O)C1COc2ccccc2O1 (centres undefined),-3.2% (inactive)
9,CCOC(=O)c1ccccc1N1C(=O)C2Sc3[nH]c(=O)sc3C(/C=C/c3ccccc3)C2C1=O (centres undefined),4.9% (inactive)
10,NS(=O)(=O)c1ccc(CCNC(=O)c2ccc(Cl)cc2[N+](=O)[O-])cc1,5.9% (inactive)
11,COc1ccc(NC(=S)NCCN2CCC(C)CC2)cc1,-0.4% (inactive)
12,CC(CNc1ccc([N+](=O)[O-])c2cccnc12)Nc1c([N+](=O)[O-])cc(C(F)(F)F)cc1[N+](=O)[O-] (centres undefined),13.7% (inactive)
13,COc1cccc(OC)c1C(=O)OCC(=O)/C(C#N)=C(\C)N,0.2% (inactive)
14,O=C(Nc1cccc(Cl)c1)c1cc([N+](=O)[O-])ccc1N1CCN(CCO)CC1,2.5% (inactive)
15,NNC(=O)COc1ccc(C2SCCS2)cc1,-6.7% (inactive)
16,CCC(=O)Nc1c(C)n[nH]c1C,-6.7% (inactive)
17,CC/C(O)=C1\C(=O)CC(C)(C)CC1=NCCc1nc2ccccc2[nH]1,-0.3% (inactive)
18,CCOCCCNC(=O)C(NC(=O)Cc1c[nH]c2ccccc12)c1ccc(OC)cc1 (centres undefined),2.4% (inactive)
19,C=CCn1c(SCCOc2ccc(OC)cc2)nnc1C(NC(=O)c1ccc(OC)cc1)C(C)C (centres undefined),-3.4% (inactive)
20,Cc1cc(C)n(-c2ccc3nncn3n2)n1,-4% (inactive)
21,O=C(c1cc(Cl)cc(Cl)c1)N1CCC(=O)N(C(COCc2ccccc2)Cc2ccccc2)CC1 (centres undefined),-3.9% (inactive)
22,C/C(=N\NC(=S)NC(C)C)c1ccc(C(C)(C)C)cc1,0.4% (inactive)
23,Cc1c(NC(=S)Nc2ccccc2)c(=O)n(-c2ccccc2)n1C,4.8% (inactive)
24,COc1ccc(Cl)cc1NC(=O)CN(C)Cc1ccc(OC)c(OC)c1,2.3% (inactive)

row,SMILES,inhibition
1,Cc1ccc(/C(N)=N/OC(=O)COc2ccc(Cl)c(C)c2)cc1,-6.6% (inactive)
2,COc1cc(C2OC(c3cc(OC)c(OC)c(OC)c3)C(C)C2C)cc(OC)c1OC (centres undefined),-2.4% (inactive)
3,O=C(NCc1ccncc1)NC12CC3CC(CC(C3)C1)C2,2.3% (inactive)
4,CCOc1ccc(C(=O)NC(=S)Nc2ccc(N3CCOCC3)c(Cl)c2)cc1[N+](=O)[O-],1.7% (inactive)
5,CC(=O)c1cnc(SCC(=O)O)nc1C,-1.6% (inactive)
6,O=C(CC1SC(=Nc2ccccc2)N(Cc2ccccn2)C1=O)Nc1cccc(Cl)c1 (centres undefined),3% (inactive)
7,O=C(Nc1ccccc1C(=O)N1CCOCC1)c1ccc(Cl)cc1,-6.3% (inactive)
8,CCCCn1c(N)c(N(CC)C(=O)/C=C/c2ccco2)c(=O)[nH]c1=O,1.1% (inactive)
9,Cc1ccc(SCCC(=O)NC(C(C)C)C(C)C)cc1,-0.8% (inactive)
10,COCCn1c(=NC(=O)c2ccccc2[N+](=O)[O-])sc2cc(S(C)(=O)=O)ccc21,3.3% (inactive)
11,COc1ccc(CCNC(=O)CSc2nc3[nH]ncc3c(=O)n2-c2cccc(C(F)(F)F)c2)cc1OC,2.6% (inactive)
12,CCNC(=O)CC1C(=O)N(c2ccc(F)cc2)C(=O)N1CCc1sccc1C (centres undefined),3.2% (inactive)
13,Cc1ccc(CN2CCN(/N=C/c3ccco3)CC2)c(C)c1,-2% (inactive)
14,CC1=C[C@H]2Cc3cc(C)cc(C)c3S(=O)(=O)[C@@H]2C=C1,1.3% (inactive)
15,Oc1c(Br)cccc1/C=N/Nc1c(F)c(F)c(F)c(F)c1F,4.6% (inactive)
16,Cc1ccccc1Nc1nc(N)nc(CSc2nnc3ccccn23)n1,-3.4% (inactive)
17,CC(=O)Nc1ccc(NC(=O)C(C)OC(=O)c2ccccc2C(=O)c2ccc(Cl)c([N+](=O)[O-])c2)cc1 (centres undefined),0.3% (inactive)
18,O=C(Oc1c(-c2ccco2)oc2ccccc2c1=O)c1cccnc1,-3.4% (inactive)
19,OCCC1CN(Cc2cccc(OC3CCCC3)c2)CCN1Cc1ccsc1 (centres undefined),-1.7% (inactive)
20,Cc1nc2ccccc2nc(C)c1=NOCc1ccc(Cl)cc1Cl,-3.2% (inactive)
21,O=C(NCc1cccs1)C(=O)NCC1OCCCN1S(=O)(=O)c1ccc(F)cc1 (centres undefined),0.7% (inactive)
22,CC(=O)N/N=C/c1cc2c(cc1[N+](=O)[O-])OCO2,2.5% (inactive)
23,Cc1no[n+]([O-])c1COc1ccccc1/C=C1\NC(=S)NC1=O,0.1% (inactive)
24,COc1cc(C(=O)Nc2cc(C(F)(F)F)ccc2-n2cncn2)cc(OC)c1OC,-1.7% (inactive)

row,SMILES,inhibition
1,c1ccc2c(NC3C4CC5CC(C4)CC3C5)nc(N3CCOCC3)nc2c1 (centres undefined),-4.8% (inactive)
2,O=C(/C(=C/c1cccc(Cl)c1)c1nc2ccccc2[nH]1)c1ccccc1,-1.2% (inactive)
3,O=C(NNC1CC(=O)N(c2cccc(Cl)c2)C1=O)c1cccnc1 (centres undefined),-3.4% (inactive)
4,CCOC(=O)/C(=N\Nc1cc(Cl)ccc1Cl)N1CCN(C)CC1,3.4% (inactive)
5,Cc1cccc(NC(=O)c2ccc3nsnc3c2)c1C,-1.2% (inactive)
6,CC1(C)CC(=O)CC2(C1)NCC(c1ccccc1Cl)c1c2[nH]c2ccccc12 (centres undefined),-3.4% (inactive)
7,Cc1cccc(N2CCN(c3ccc(NC(=O)/C=C\C(=O)O)cc3)CC2)c1,-4.5% (inactive)
8,C/C(=N\NC(=O)c1ccc(NS(=O)(=O)c2cccs2)cc1)c1ccc2ccccc2c1,-2.7% (inactive)
9,O=C(Nc1ccc(N2CCOCC2)cc1)c1ccc(-c2ccccc2[N+](=O)[O-])o1,0.3% (inactive)
10,O=C(Nc1cccnc1)c1cc2cc(Br)ccc2oc1=O,-1.6% (inactive)
11,Cc1[nH][nH]c(=O)c1C(c1ccc(-c2ccc(Cl)cc2)o1)c1c(C)[nH][nH]c1=O,10.3% (inactive)
12,CCn1c(C(C)NC(=O)c2ccc(C)cc2)n[nH]c1=S (centres undefined),-0.4% (inactive)
13,Cc1[nH][nH]c(=O)c1C(c1ccc2c(c1)OCO2)c1c(C)[nH][nH]c1=O,44% (inactive)
14,Cc1cc(C)c(NC(=O)c2oc3ccccc3c2COc2ccccc2)c(C)c1,0.7% (inactive)
15,CN(C)c1nccc(NCc2ccccc2)c1C#N,0.6% (inactive)
16,CCS(=O)(=O)C1=NSC2=NC(=O)/C(=C\c3cc(C)n(-c4cccc(OC)c4)c3C)C(=N)N21,1.7% (inactive)
17,COc1ccc(CCNC2=C(Cl)C(=O)N(Cc3ccccc3)C2=O)cc1OC,0.7% (inactive)
18,COC(=O)c1c(NC(=O)c2c(Cl)cnn2C)sc(C)c1C,-0.7% (inactive)
19,CC(CCc1ccccc1)NCC(O)c1cccc([N+](=O)[O-])c1 (centres undefined),-4.1% (inactive)
20,COc1cccc(C2CC(c3ccccc3)=NN2S(=O)(=O)c2ccccc2)c1OC (centres undefined),-5.8% (inactive)
21,O=C(O)c1ccc(N/N=C/c2ccc3ncccc3c2)cc1,0.7% (inactive)
22,COc1cccc(N(Cc2nnc3n2CCCCC3)C(=O)Nc2ccccc2F)c1,-2.9% (inactive)
